A short description of assay [1]: small molecules captured by biotinylated probe aFSTL3 – biochemical, small-molecule microarray, fluorescence 635/667, stem cell growth factor project, primary screen (AID 1064).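 Further: measures binding of the biotinylated anti-FSTL3 antibody to printed compounds.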 To be noted: higher = more signal.
Assay [2] in a line: binders from COS7 lysate, DM2A8 probe, primary screen, torsin A project, cell lysate, small-molecule microarray, fluorescence 635/667 (AID 1065). To be noted: higher = more signal, COS7 lysate expressing mutant human TOR1A.
A short description of assay [3]: small molecules captured by biotinylated probe aFGF2 – biochemical, small-molecule microarray, fluorescence 635/667, stem cell growth factor project, primary screen (AID 1067).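 Further: measures binding of biotinylated aFGF2 protein to printed compounds on slides; z-score merges feature fluorescence and signal-to-noise across triplicate slides.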 To be noted: higher = more signal.
A short description of assay [4]: small molecules captured by biotinylated probe aFGF10 – biochemical, small-molecule microarray, fluorescence 635/667, stem cell growth factor project, primary screen (AID 1071).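 Further: score merges 667 nm spot intensity and signal to noise from triplicate slides.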 The conditions noted are these: higher = more signal.
Assay [5] has as its target Neurogenic locus notch homolog protein 2 (Homo sapiens) (UniProt Q04721). The assay is described as follows: small molecules binding Notch2 protein – biochemical, small-molecule microarray, 635 nm fluorescence, stem cell growth factors, primary screen (AID 1073). The conditions noted are these: higher = more signal.
Assay [6] concerns the target Pro-neuregulin-1, membrane-bound isoform (Homo sapiens) (UniProt Q02297). The assay is described as follows: small molecules binding neuregulin-1 protein – biochemical, small-molecule microarray, fluorescence 635/667, psychiatric disease protein project, primary screen (AID 1075).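 Further: score combines 667 nm spot fluorescence with signal to noise.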 To be noted: NRG1 binding, 635 nm fluorescence, higher = more signal.
The test system of assay [7] is Neuregulin-1 EGF-like domain. The assay can be described thus: small molecules binding NRG1 EGF domain – biochemical, small-molecule microarray, 635 nm fluorescence, primary screen (AID 1081).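 Further: binding of the protein to compounds printed on small-molecule microarray slides.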 The conditions noted are these: higher = more signal.
Assay [8] is described as follows: FRG1 expression reporter modulators in myotubes – cell-based, C2C12 myotubes, firefly/Renilla luciferase, luminescence, FRG1 inhibition for FSHD, primary screen (AID 1084). The conditions noted are these: FRG1 promoter luciferase, higher = more signal, called active from +8 up or from −8 down.
Assay [9] can be described thus: small molecules captured by biotinylated probe aFST – biochemical, small-molecule microarray, fluorescence 635/667, stem cell growth factor project, primary screen (AID 1086).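 Further: score merges 667 nm fluorescence with signal-to-noise of each printed compound spot.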 The conditions noted are these: higher = more signal.
A short description of assay [10]: binders of probe aHhip on microarray, primary screen, stem cell growth factor project, biochemical, small-molecule microarray, fluorescence 635/667 (AID 1087).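 Further: score merges spot fluorescence at 667nm with spot signal to noise ratio.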 The conditions noted are these: higher = more signal.
For assay [11], the system named is PRMT1 (protein arginine N-methyltransferase 1). The assay can be described thus: small molecules binding arginine methyltransferase PRMT1 – biochemical, small-molecule microarray, 635 nm fluorescence, primary screen (AID 1088).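 Further: binding of Prmt1 protein to compounds spotted on small-molecule microarray slides.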 To be noted: higher = more signal.
Assay [12] can be described thus: growth effects on S. cerevisiae YJM789 – YJM789 clinical isolate, OD600, 24 h, basal, primary screen (AID 1089).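 Further: growth of clinical yeast isolate S. cerevisiae YJM 789 seeded 1000 cells per well; test concentration not given here.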 The conditions noted are these: higher = more signal, called active from +8 up or from −8 down.
Assay [13] can be described thus: S. pombe growth modifiers, basal conditions – strain 972, OD600, 24 h, no modulator, primary screen (AID 1090).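 Further: basal condition with compound alone and no growth modifier present; test concentration not given here.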 The conditions noted are these: S. pombe 972 growth, higher = more signal, called active from +8 up or from −8 down.
The nature of assay [14]: budding yeast growth modifiers under rapamycin – strain BY4716, OD600, 96 h, primary screen (AID 1091). Further: test concentration not given here. To be noted: S. cerevisiae BY4716 + rapamycin, higher = more signal, called active from +8 up or from −8 down.
The target of assay [15] is Torsin-1A-interacting protein 2 (Homo sapiens) (UniProt Q8NFQ8). The assay can be described thus: small molecules binding lysate-expressed LULL1 – cell lysate, human LULL1 lysate, 635/667 nm fluorescence, primary screen (AID 1092).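 Further: probe is lysate of COS7 cells overexpressing human LULL1; score merges per-feature 667 nm fluorescence with signal-to-noise.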 To be noted: small-molecule microarray, hLULL1 lysate binding, 635 nm fluorescence; higher = more signal.
Chain of Torsin-1A-interacting protein 2 (Homo sapiens) (Q8NFQ8 whole entry, looked up): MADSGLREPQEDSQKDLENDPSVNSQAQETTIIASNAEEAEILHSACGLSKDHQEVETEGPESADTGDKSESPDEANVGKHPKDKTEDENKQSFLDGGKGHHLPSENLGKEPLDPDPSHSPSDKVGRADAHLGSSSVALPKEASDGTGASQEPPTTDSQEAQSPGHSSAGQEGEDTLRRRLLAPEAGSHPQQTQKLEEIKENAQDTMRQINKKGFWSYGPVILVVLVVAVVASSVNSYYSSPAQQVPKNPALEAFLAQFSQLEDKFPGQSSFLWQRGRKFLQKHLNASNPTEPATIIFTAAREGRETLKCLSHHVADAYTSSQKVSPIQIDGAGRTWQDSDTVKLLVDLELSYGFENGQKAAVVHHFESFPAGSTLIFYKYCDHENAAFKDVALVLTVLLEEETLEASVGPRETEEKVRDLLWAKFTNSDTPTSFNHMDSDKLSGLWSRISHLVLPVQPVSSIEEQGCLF
A short description of assay [16]: optical density change of DRC41 E. coli – strain DRC41, OD650, 24 h, E. coli filamentation project, primary screen (AID 1093).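 Further: MC1000 strain lacking acrAB efflux and sulA so SOS filamentation is blocked; test concentration not given here.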 To be noted: E. coli DRC41 growth, higher = more signal, called active from +8 up or from −8 down.
A short description of assay [17]: probe aLefty2 binding to arrayed compounds – biochemical, biotinylated probe, 635/667 nm fluorescence, primary screen (AID 1094).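 Further: score merges spot fluorescence near 667 nm with spot signal-to-noise ratio.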 The conditions noted are these: small-molecule microarray, higher = more signal.
In assay [18] the test system is Noggin (protein binding on small-molecule microarray). The assay can be described thus: small molecules binding Noggin protein – biochemical, 635/667 nm fluorescence, primary screen (AID 1095).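 Further: score merges 667 nm feature fluorescence with signal to noise over triplicate slides.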 The conditions noted are these: 635 nm fluorescence, higher = more signal.
In assay [19] the target is Neurogenic locus notch homolog protein 3 (Homo sapiens) (UniProt Q9UM47). The assay is described as follows: small molecules binding NOTCH3 protein – biochemical, 635/667 nm fluorescence, primary screen (AID 1096). To be noted: small-molecule microarray, 635 nm fluorescence, higher = more signal.
Assay [20] is described as follows: probe aEGFR binding to arrayed compounds – biochemical, biotinylated probe, 635/667 nm fluorescence, primary screen (AID 1097).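 Further: probe is a biotinylated anti-EGFR antibody binding compounds printed on slides; score combines fluorescence near 667 nm and signal to noise of each spot.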 To be noted: small-molecule microarray, higher = more signal.

Molecules are shown by their SMILES. The source made the active and inactive calls.

Chain of Pro-neuregulin-1, membrane-bound isoform (Homo sapiens) (Q02297 whole entry, looked up, the tested form may be a part, canonical isoform): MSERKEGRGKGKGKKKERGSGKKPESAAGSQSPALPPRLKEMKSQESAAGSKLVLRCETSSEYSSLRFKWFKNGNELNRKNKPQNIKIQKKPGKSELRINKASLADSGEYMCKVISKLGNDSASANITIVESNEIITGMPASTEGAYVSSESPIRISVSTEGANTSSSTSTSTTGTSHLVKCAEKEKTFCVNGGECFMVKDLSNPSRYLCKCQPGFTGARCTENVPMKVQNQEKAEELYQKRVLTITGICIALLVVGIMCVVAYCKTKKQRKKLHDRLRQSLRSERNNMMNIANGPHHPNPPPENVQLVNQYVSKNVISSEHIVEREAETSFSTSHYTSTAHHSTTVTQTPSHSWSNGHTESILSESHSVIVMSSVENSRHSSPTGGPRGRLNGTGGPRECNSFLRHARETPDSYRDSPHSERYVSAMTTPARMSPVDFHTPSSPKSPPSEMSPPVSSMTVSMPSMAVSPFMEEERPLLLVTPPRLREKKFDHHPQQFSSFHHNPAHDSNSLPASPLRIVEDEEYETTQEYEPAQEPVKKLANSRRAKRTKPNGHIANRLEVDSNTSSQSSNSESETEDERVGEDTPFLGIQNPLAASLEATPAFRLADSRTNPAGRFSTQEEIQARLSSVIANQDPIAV
Chain of Neurogenic locus notch homolog protein 2 (Homo sapiens) (Q04721 whole entry, looked up, canonical isoform): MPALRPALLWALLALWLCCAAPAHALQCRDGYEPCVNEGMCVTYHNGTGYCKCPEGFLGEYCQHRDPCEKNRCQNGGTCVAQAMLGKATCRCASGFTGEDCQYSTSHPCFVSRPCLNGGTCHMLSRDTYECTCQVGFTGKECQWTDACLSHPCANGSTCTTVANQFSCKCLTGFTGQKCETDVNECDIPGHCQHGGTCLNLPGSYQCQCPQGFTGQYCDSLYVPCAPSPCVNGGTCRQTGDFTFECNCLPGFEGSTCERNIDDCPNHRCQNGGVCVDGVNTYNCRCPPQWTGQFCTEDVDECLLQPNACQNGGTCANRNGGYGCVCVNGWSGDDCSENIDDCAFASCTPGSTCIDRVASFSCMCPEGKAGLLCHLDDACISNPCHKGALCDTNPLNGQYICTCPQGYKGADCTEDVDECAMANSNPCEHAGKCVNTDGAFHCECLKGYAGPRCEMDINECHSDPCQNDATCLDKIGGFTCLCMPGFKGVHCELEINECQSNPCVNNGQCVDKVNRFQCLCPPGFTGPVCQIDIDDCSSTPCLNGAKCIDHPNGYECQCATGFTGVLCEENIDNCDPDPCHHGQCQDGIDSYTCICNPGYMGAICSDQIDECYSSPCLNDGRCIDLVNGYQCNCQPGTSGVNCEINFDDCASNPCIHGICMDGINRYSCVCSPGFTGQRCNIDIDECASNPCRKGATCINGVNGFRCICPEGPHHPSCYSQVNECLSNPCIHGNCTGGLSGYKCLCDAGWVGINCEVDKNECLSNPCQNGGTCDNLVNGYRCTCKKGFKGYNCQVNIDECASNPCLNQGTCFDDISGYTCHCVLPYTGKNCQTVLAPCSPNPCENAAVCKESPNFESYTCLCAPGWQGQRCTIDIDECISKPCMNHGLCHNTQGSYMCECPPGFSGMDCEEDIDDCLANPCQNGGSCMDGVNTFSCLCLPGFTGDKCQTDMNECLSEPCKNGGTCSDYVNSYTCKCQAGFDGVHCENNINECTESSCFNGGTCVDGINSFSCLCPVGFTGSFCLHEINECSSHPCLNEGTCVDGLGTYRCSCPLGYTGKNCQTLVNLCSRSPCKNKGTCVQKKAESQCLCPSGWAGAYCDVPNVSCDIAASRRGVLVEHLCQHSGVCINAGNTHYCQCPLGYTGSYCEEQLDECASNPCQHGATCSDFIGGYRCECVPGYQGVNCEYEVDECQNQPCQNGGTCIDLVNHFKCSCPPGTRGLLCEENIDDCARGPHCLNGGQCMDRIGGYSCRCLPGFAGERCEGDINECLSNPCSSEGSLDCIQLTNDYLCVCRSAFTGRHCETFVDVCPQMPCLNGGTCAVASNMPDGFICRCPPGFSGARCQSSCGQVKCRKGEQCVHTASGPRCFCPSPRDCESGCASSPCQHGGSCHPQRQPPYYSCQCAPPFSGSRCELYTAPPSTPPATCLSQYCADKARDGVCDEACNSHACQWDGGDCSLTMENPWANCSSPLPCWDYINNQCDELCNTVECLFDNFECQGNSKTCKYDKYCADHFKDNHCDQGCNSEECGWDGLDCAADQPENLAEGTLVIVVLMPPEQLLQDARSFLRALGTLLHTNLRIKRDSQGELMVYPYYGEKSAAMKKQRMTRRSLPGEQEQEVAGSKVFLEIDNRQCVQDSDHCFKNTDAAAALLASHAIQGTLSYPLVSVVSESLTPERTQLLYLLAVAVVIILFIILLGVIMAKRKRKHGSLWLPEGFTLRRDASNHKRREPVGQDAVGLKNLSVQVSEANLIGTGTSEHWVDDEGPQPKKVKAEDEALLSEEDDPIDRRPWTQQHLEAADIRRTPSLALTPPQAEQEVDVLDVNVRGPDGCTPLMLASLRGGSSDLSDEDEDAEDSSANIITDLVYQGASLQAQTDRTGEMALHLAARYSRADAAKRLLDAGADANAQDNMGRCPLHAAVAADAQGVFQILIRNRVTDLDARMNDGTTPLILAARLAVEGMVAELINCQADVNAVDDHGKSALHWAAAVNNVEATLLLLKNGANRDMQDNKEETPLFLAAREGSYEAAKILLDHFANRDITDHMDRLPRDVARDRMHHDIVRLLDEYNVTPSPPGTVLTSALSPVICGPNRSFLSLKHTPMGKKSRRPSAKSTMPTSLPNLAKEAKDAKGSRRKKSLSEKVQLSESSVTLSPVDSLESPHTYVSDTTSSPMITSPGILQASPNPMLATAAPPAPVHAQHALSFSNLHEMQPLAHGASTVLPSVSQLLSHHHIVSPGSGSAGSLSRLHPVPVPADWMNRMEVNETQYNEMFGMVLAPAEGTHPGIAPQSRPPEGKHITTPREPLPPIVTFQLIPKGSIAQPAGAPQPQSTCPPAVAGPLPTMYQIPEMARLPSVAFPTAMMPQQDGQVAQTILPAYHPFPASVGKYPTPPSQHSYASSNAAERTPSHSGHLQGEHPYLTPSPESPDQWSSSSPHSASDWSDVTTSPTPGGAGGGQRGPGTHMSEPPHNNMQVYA

`COc1cc2c(cc1O)C(c1ccc(CN3CCCC3)cc1)N(C)CC2` (stereo not given): the composite z-score in assay [1] is -1.13; in assay [2], -0.77; in [3] it was -0.148; in [4] it was 0.0711; in assay [5], -0.101; in assay [6], 2.19. For the same molecule, the composite z-score in assay [7] was 1.07; in assay [9], -0.382; in assay [10], -0.81; in assay [11], -1.16; in [15] it was 0.54; in assay [17] it was -0.316. The composite z-score in [18] was -0.814; in [19], -0.579; in assay [20], -0.191. Also, the z-score in [8] was -0.426 (inactive); in assay [12], 0.526 (inactive); in assay [13], -0.262 (inactive); in assay [14], 0.539 (inactive); in assay [16], 0.774 (inactive).

As for `O=C1[C@@]23C=C(Br)[C@H](C[C@@H]2COC3)[C@@]12CO2`, the composite z-score in assay [1] is -0.325; in assay [2], 0.422; in [3], -0.112; in assay [4], 0.38; in [5] it was 0.32; in [6] it was 0.0504. Also, the composite z-score in assay [7] is 0.0447; in assay [9] it was 0.159; in assay [10], -0.268; in assay [11], -0.186; in assay [15] it was -0.498; in [17], -0.124. In addition, the results for the composite z-score in assay [18], in assay [19] and in assay [20] were 0.648, 0.574 and -0.184, respectively. For the same molecule, the z-score is -0.214 (inactive) in assay [8]; 0.108 (inactive) in [12]; -1.34 (inactive) in assay [13]; 0.0993 (inactive) in assay [14]; -1.39 (inactive) in assay [16].

Take `COCC(=C=CC[C@@H](O)c1ccc(OCCO)cc1)CCO`: the composite z-score in assay [1] is -0.394; in assay [2], 1.19; in assay [3] it was -0.0861; in assay [4], 0.115; in assay [5] it was -0.0206; in [6] it was 1.45. The composite z-score was 0.745 in assay [7]; 0.17 in assay [9]; -0.249 in [10]; 0.271 in assay [11]; 1.73 in [15]; -0.132 in [17]. In addition, the composite z-score in [18] was 0.913; in assay [19], 0.622; in [20] it was -0.125. Besides, the z-score is 1.67 (inactive) in assay [8]; 0.177 (inactive) in assay [12]; 0.0708 (inactive) in assay [13]; -0.18 (inactive) in assay [14]; 0.802 (inactive) in [16].

On to `CN1C=C(C(=O)OCCS(C)(=O)=O)C(C(=O)OCCS(C)(=O)=O)=CC(c2ccc(CO)cc2)=CC1c1cccs1` (stereo not given), for which the composite z-score in assay [1] is -0.0269; in [2], -0.0376; in assay [3] it was -0.0448; in assay [4], 0.236; in assay [5], -0.0588; in [6] it was 1.47. The composite z-score in assay [7] is 1.03; in assay [9] it was 0.0216; in assay [10] it was 0.0024; in assay [11], 0.568; in [15] it was 2.01; in assay [17], -0.116. Besides, the results for the composite z-score in [18], in [19] and in assay [20] were 0.484, 0.407 and -0.0594, respectively. For the same molecule, the z-score is 2.55 (inactive) in assay [8]; 0.379 (inactive) in assay [12]; -3.74 (inactive) in [13]; 0.148 (inactive) in [14]; 0.326 (inactive) in [16].

For the molecule `CCCCC(=O)N(CCN1CCOCC1)[C@@H]1CC(C(=O)NCCO)=C[C@H](Oc2c(I)cc(CO)cc2OC)[C@H]1O`, the composite z-score was -0.725 in [1]; 0.151 in [2]; -0.146 in assay [3]; 0.511 in assay [4]; 0.555 in assay [5]; 0.171 in [6]. Moreover, the composite z-score was 0.384 in [7]; 0.0126 in [9]; -0.549 in [10]; 0.729 in assay [11]; 0.322 in [15]; -0.301 in assay [17]. Moreover, the composite z-score was 0.26 in assay [18], 0.232 in [19] and -0.152 in assay [20]. In addition, the z-score in assay [8] is 0.912 (inactive); in assay [12] it was 0.0164 (inactive); in assay [13] it was -0.393 (inactive); in assay [14], 0.0883 (inactive); in assay [16], 1.3 (inactive).

(Values after PubChem BioAssay.)
